Sampled rows, rich in hits. Any-hit rate of the full collection: about 1.5%.
FAK inh = FAK kinase inhibitors, primary screen, biochemical. biochemical FAK kinase activity assay. AID 727, 2007. actives 0.84% (n = 97,000). inhibition, %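 (tested at 7 µM)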; in the data active = inhibition above about 19%;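 also: 0% = DMSO and 100% = reference compound high control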
Target sequence (Q05397 whole entry, looked up): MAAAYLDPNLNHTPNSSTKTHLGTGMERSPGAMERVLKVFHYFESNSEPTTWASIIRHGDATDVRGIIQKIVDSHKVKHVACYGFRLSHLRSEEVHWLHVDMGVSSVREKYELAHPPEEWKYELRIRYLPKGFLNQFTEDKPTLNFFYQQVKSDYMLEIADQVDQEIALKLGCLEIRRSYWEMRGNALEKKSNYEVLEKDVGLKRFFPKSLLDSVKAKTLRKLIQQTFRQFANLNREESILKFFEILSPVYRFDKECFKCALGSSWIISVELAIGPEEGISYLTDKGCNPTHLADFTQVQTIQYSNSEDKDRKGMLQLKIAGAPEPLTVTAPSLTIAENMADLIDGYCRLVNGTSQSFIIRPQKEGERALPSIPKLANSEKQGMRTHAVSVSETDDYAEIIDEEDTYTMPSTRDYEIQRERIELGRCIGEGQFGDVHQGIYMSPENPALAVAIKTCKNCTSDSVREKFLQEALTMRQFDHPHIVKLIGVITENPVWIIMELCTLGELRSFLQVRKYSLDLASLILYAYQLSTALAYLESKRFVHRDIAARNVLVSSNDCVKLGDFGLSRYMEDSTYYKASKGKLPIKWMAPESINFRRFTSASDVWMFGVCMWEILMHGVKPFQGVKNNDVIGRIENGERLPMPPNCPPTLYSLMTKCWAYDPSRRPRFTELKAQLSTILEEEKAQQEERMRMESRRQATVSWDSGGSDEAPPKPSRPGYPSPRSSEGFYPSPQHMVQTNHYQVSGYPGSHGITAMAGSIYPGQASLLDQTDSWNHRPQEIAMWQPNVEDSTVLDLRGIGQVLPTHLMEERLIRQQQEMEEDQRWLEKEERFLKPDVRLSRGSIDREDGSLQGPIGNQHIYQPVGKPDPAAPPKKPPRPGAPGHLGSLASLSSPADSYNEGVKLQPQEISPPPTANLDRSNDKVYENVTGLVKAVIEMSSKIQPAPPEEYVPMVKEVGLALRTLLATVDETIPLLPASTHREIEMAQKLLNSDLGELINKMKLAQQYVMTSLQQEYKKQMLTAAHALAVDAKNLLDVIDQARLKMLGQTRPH
Smad3 inh = Smad3/FoxH1 peptide binding inhibitors, primary screen, biochemical, TR-FRET. actives 0.29% (n = 88,000). inhibition, % at 25 µM. TR-FRET Smad3/Dy647-FoxH1 peptide binding, europium anti-His;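 active = compounds that reduce the energy-transfer binding signal between the protein and its labelled peptide by more than half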;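 also: 0% = Smad3 plus labelled peptide maximal FRET and 100% = peptide-only background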
PLK1 inh = human PLK1 kinase inhibitors, primary screen, biochemical, TR-FRET; inhibition, % at 10 µM; AID 619, 2007; Serine/threonine-protein kinase PLK1 (Homo sapiens), P53350; recombinant PLK1 kinase, TR-FRET peptide phosphorylation; actives 0.53% (n = 97,000);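 active = inhibition of 50% or more in the single-concentration screen; inactive = inhibition below 50%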;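 also: 0% = DMSO max control and 100% = H-89 dihydrochloride min control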
EphB4 antag = EphB4-ephrin-B2 interaction antagonists, primary screen, biochemical, TNYL-RAW peptide probe, fluorescence polarization | Ephrin type-B receptor 4 (Homo sapiens), P54760 | actives 0.15% (n = 97,000) | inhibition, % at 7 µM | EphB4 LBD / TNYL-RAW-Alexa532 peptide;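 active = inhibition above the screen-wide mean inhibition plus 3 SD, cut at about 15% in these data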;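 also: 0% = DMSO wells and 100% = excess unlabeled TNYL-RAW peptide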
Plk1 PBD FP = Plk1 polo box domain binding inhibitors, primary screen, biochemical, fluorescence polarization; Plk1 PBD phosphopeptide binding; inhibition, %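 (tested at about 20 µM)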; actives 0.13% (n = 97,000); in the data active = inhibition above about 34%, passing the limit was not always enough
Starred values were filed as active, the others as inactive; · = no result shown; [ ] = another dose, or the depositor's remark.

SMILES	FAK inh	Smad3 inh	PLK1 inh	EphB4 antag	Plk1 PBD FP
O=S1(=O)c2cccc3cccc(c23)N1Cc1nnc(-c2ccccc2Br)o1	8	22	-2	16*	-16
O=c1oc2ccc3ccccc3c2cc1-c1nc2ccccc2o1	19*	-7	2	6	20
Cc1cc(N2C(=O)C3CC=CCC3C2=O)no1 (centres undefined)	-2	4	-6	-2	2
CSc1nc(NCC(C)C)c2c3c(sc2n1)CN(C)CC3	5	·	-7	8	-25
CCCNC(=O)CS(=O)Cc1nc(-c2ccc(OC)cc2)oc1C (centres undefined)	4	-13	67*	4	-24
CC(C)Nc1ncnc2c1cnn2-c1ccccc1	3	8	-6	-6	9
CCCC1c2c(ccc3ccccc23)Oc2ccc3ccccc3c21	·	-2	·	·	·
CCOC(=O)c1ccccc1NC(=O)CSc1nc(N)cc(N)n1	2	10	-4	1	1
Cc1ccc(C)c(N2CCN(S(=O)(=O)c3c(C)noc3/C=C/N(C)C)CC2)c1	-2	-2	-5	-7	-7
N=C(N)c1ccc(N=Nc2c(O)ccc3c2[nH]c2ccccc23)cc1	·	102*	·	·	·
NCCCC(=O)N1c2ccccc2Sc2ccccc21	0	10	66*	-3	6
NC(=O)c1sc2cc(C(F)(F)F)cnc2c1-c1cccs1	1	5	57*	-7	7
CCCn1c(NC(=O)C2COc3ccccc3O2)nc2ccccc21 (centres undefined)	1	6	-9	17*	-5
CSC1(SC2=NCCN2)SC2(NCCN2)S1	·	81*	·	·	·
COc1nc(Cl)nc(Cl)c1Cl (tested in a mixture with another compound)	·	83*	·	·	·
Oc1cccc2ccc(SSc3ccc4cccc(O)c4n3)nc12	·	60*	·	·	·
O=C1c2ccccc2-c2onc3ccc(Oc4ccccc4)c1c23	36*	11	17	1	-69
C[C@H]1[C@H](C)CC[C@@]2(C(=O)O)CC[C@@]3(C)C(=CC[C@H]4[C@]5(C)C[C@H](O)[C@@H](O)[C@@](C)(CO)[C@H]5[C@H](O)C[C@@]43C)[C@H]12	·	86*	·	·	·
c1cc(CNC2=NCCCCC2)ccn1	1	7	-3	-3	-21
Cc1cc(/C=N/NC(=O)c2ccc(CN3CCOCC3)cc2)c(C)n1-c1ccccc1	-3	·	-5	-7	28
COc1cccc(C2CC(=O)NC(SC)=C2C#N)c1 (centres undefined)	-1	-2	69*	0	-1
CC1(C)Cc2c(C#N)c(N3CCCC3)nc(-c3ccco3)c2CO1	-5	17	51*	0	-21
O=C(Nc1ccc(F)cc1F)c1cc2n(n1)C(C(F)(F)F)C1CCCCC1N2 (centres undefined)	1	5	-10	2	7
COc1ccc(CC(NC(C)=O)C(=O)NC2CCN(C(=O)Nc3ccc(Cl)cc3)CC2)cc1OC (centres undefined)	6	79*	-12	4	-10
CSc1nc2ccc(Cl)cc2[nH]1	1	8	-13	4	0
SMILES	FAK inh	Smad3 inh	PLK1 inh	EphB4 antag	Plk1 PBD FP
CCOC(=O)N1CCC(NC(=O)C2CCN(C(=O)N3CCOc4ccccc43)CC2)CC1	-1	12	55*	5	18
CCOc1ccc(-n2c(SCC(=O)Nc3cc(C)on3)nnc2-c2c[nH]c3ccccc23)cc1	0	1	-10	1	-13
NC(=O)C1CCN(C(=O)Nc2ccccc2)CC1	0	6	-9	-2	-17
CCCC(=O)Nc1nc2nc(-c3ccccc3)cc(-c3ccccc3)n2n1	2	-11	-6	-3	-13
CCn1c(SCC(=O)Nc2sc3c(c2C#N)CCCC3)nnc1-c1ccncc1	3	1	-2	17*	-13
O=c1cc(-c2ccccc2)[nH]c2ccccc12	5	7	-8	-2	1
O=C(C[N+]12CN3CN(CN(C3)C1)C2)c1ccc(-c2ccccc2)cc1	·	77*	·	·	·
Cc1ccc(Nc2cnn(C34CC5CC(CC(CC(=O)O)(C5)C3)C4)c(=O)c2Cl)cc1	-4	-10	-6	52*	9
